The supplement of paper PMC12669032

Columns and labels:
Test in all cases: growth AUC relative to DMSO control (median of replicates) (fraction); higher = more growth (less inhibition), active = hit call of the paper
Details in all cases: 20 µM; 24 h;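 active = AUC reduced over 20% with Padj below 0.05 in at least 2 of 3 replicates; inactive = otherwise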
[1] = test system: Akkermansia muciniphila
Outline: (§1)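 Starting at OD600 0.05, gut bacterial monocultures in mGAM were grown anaerobically at 37 °C with 20 µM compound (1% DMSO) under pierced gas-permeable seals. OD600 was read every hour for 24 h, and the lowest OD of each curve was set to 0. Area under the growth curve was normalised to the plate median of solvent-only wells, or to row and column medians on the industrial chemical plate, and the median of three biological replicates grown on separate days is given.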

[2] = test system: Bacteroides caccae
Outline: as §1

[3] = test system: Bacteroides clarus
Outline: as §1

[4] = test system: Bacteroides dorei
Outline: as §1

[5] = test system: Bacteroides stercoris
Outline: as §1

[6] = test system: Bacteroides thetaiotaomicron
Outline: as §1

[7] = test system: Bacteroides uniformis
Outline: as §1

[8] = test system: Bifidobacterium longum subsp. longum
Outline: as §1

[9] = test system: Clostridium difficile
Outline: as §1

[10] = test system: Collinsella aerofaciens
Outline: as §1

[11] = test system: Coprococcus comes
Outline: as §1

[12] = test system: Escherichia coli ED1a
Outline: as §1

[13] = test system: Escherichia coli IAI1
Outline: as §1

[14] = test system: Eubacterium rectale
Outline: as §1

[15] = test system: Fusobacterium nucleatum subsp. animalis
Outline: as §1

[16] = test system: Lactobacillus gasseri
Outline: as §1

[17] = test system: Lactobacillus paracasei
Outline: as §1

[18] = test system: Odoribacter splanchnicus
Outline: as §1

[19] = test system: Parabacteroides distasonis
Outline: as §1

[20] = test system: Parabacteroides merdae
Outline: as §1

Measured: growth AUC

COP(=O)(OC)O/C(C)=C/C(=O)N(C)C
inactive: [1] 1.15 | [2] 1.01 | [3] 0.988 | [4] 0.993 | [5] 1.02 | [6] 0.988 | [7] 1.02 | [8] 0.989 | [9] 0.987 | [10] 0.996 | [11] 1 | [12] 1 | [13] 0.997 | [14] 1.01 | [15] 0.937 | [16] 1.08 | [17] 1.06 | [18] 0.972 | [19] 0.905 | [20] 0.994

COC(=O)NCc1cc(/C(C)=N\OCc2cccc(C)n2)ccc1Cl
inactive: [1] 1.07 | [2] 0.936 | [3] 0.984 | [4] 0.949 | [5] 0.939 | [6] 0.995 | [7] 0.902 | [8] 1.03 | [9] 0.968 | [10] 0.969 | [11] 1.05 | [12] 0.979 | [13] 0.995 | [14] 1.08 | [15] 0.934 | [16] 0.893 | [17] 0.969 | [18] 1 | [19] 0.772 | [20] 0.947

CCOCN(C(=O)CCl)c1c(C)cccc1CC
inactive: [1] 0.969 | [2] 1.01 | [3] 0.995 | [4] 1.04 | [5] 1 | [6] 0.967 | [7] 0.968 | [8] 0.986 | [9] 0.983 | [10] 1.03 | [11] 1.01 | [12] 1 | [13] 1.04 | [14] 0.983 | [15] 1.04 | [16] 1.03 | [17] 1.05 | [18] 1.01 | [19] 1.03 | [20] 0.974

CC(=NCc1ccc(Cl)nc1)NC#N
inactive: [1] 1.01 | [2] 1.02 | [3] 1.05 | [4] 1.04 | [5] 1.1 | [6] 0.99 | [7] 1.03 | [8] 1.02 | [9] 1.03 | [10] 1.02 | [11] 1 | [12] 1.02 | [13] 1.03 | [14] 1 | [15] 1.09 | [16] 0.997 | [17] 1.03 | [18] 1.04 | [19] 0.999 | [20] 0.968

CCC(C)(C)C(=O)OC1=C(c2ccc(Cl)cc2Cl)C(=O)OC12CCCCC2
inactive: [1] 1.03 | [2] 1 | [3] 0.975 | [4] 0.976 | [5] 0.978 | [6] 0.946 | [7] 0.911 | [8] 0.99 | [9] 0.973 | [10] 0.987 | [11] 0.977 | [12] 0.966 | [13] 0.949 | [14] 0.906 | [15] 0.968 | [16] 0.928 | [17] 0.987 | [18] 1.02 | [19] 0.861 | [20] 0.968

Oc1ccc(C(c2ccc(O)cc2)(C(F)(F)F)C(F)(F)F)cc1
inactive: [1] 1.03 | [8] 0.924 | [9] 0.966 | [10] 0.894 | [11] 1.06 | [12] 0.969 | [13] 1 | [16] 0.577 | [17] 0.727
active: [2] 0.63 | [3] 0.464 | [4] 0.154 | [5] 0.0109 | [6] 0.679 | [7] 0.686 | [14] 0.792 | [15] 0.595 | [18] 0.0871 | [19] 0.0433 | [20] 0.515

CSC1=N[C@@](C)(c2ccccc2)C(=O)N1Nc1ccccc1
inactive: [1] 1.05 | [2] 0.978 | [3] 0.967 | [4] 0.985 | [5] 1.26 | [6] 0.961 | [7] 0.986 | [8] 1.04 | [9] 0.997 | [10] 0.99 | [11] 0.988 | [12] 1.01 | [13] 0.993 | [14] 1.08 | [15] 1.2 | [16] 0.853 | [17] 0.968 | [18] 0.924 | [19] 0.872 | [20] 0.953

CC1CCCCC1NC(=O)Nc1ccccc1 (mixture of isomers)
inactive: [1] 0.952 | [2] 1 | [3] 0.967 | [4] 0.993 | [5] 0.973 | [6] 0.969 | [7] 0.959 | [8] 0.898 | [9] 1.01 | [10] 0.976 | [11] 0.989 | [12] 0.995 | [13] 0.972 | [14] 0.942 | [15] 0.999 | [16] 1.01 | [17] 0.926 | [18] 1.01 | [19] 0.982 | [20] 0.986

C=CCOC(Cn1ccnc1)c1ccc(Cl)cc1Cl.O=S(=O)(O)O (stereo not given)
inactive: [1] 0.744 | [2] 0.949 | [3] 0.925 | [4] 1 | [5] 0.994 | [6] 0.931 | [7] 0.977 | [8] 0.843 | [9] 0.884 | [10] 0.845 | [12] 0.973 | [13] 0.954 | [15] 0.925 | [16] 0.962 | [17] 0.881 | [18] 0.985 | [19] 0.951 | [20] 0.89
active: [11] 0.184 | [14] 0.0325

O=C1C(Cl)=C(Cl)C(=O)c2ccccc21
inactive: [1] 0.907 | [2] 0.987 | [3] 0.987 | [4] 0.958 | [5] 0.962 | [6] 0.996 | [7] 0.986 | [8] 0.904 | [9] 0.912 | [10] 0.988 | [11] 1.05 | [12] 1.02 | [13] 0.973 | [14] 1.34 | [15] 1.02 | [16] 0.929 | [17] 0.941 | [18] 0.797 | [19] 0.938 | [20] 0.967

Nc1c([N+](=O)[O-])ccc(Oc2ccccc2)c1Cl
inactive: [1] 0.741 | [2] 0.964 | [3] 0.861 | [4] 0.941 | [5] 0.925 | [6] 0.941 | [7] 0.978 | [8] 0.871 | [9] 0.982 | [10] 0.897 | [11] 0.903 | [12] 1.01 | [13] 1.01 | [14] 0.887 | [15] 0.947 | [16] 1.02 | [17] 0.832 | [18] 0.935 | [19] 0.951 | [20] 0.912

CCCOc1nn(C(=O)[N-]S(=O)(=O)c2ccccc2C(=O)OC)c(=O)n1C.[Na+]
inactive: [1] 0.978 | [2] 1.02 | [3] 0.979 | [4] 1.02 | [5] 1.13 | [6] 0.992 | [7] 0.972 | [8] 1.01 | [9] 0.994 | [10] 1.02 | [11] 0.988 | [12] 0.994 | [13] 1.02 | [14] 1.08 | [15] 1.12 | [16] 0.968 | [17] 0.977 | [18] 1.1 | [19] 1.02 | [20] 0.999

Oc1cccc2cccnc12
inactive: [1] 0.981 | [2] 0.994 | [3] 1.01 | [4] 0.993 | [5] 1.12 | [6] 0.984 | [7] 0.988 | [8] 1.14 | [9] 0.959 | [10] 0.963 | [11] 0.928 | [12] 0.987 | [13] 0.982 | [14] 0.904 | [15] 1.04 | [16] 1.08 | [17] 0.942 | [18] 1.02 | [19] 1 | [20] 0.993

O=C(Nc1ccccc1)c1ccccc1I
inactive: [1] 0.823 | [2] 1.03 | [3] 1 | [4] 0.994 | [5] 1.05 | [6] 1.01 | [7] 0.975 | [8] 1.03 | [9] 1.08 | [10] 1.07 | [11] 1.05 | [12] 1.04 | [13] 1 | [14] 0.97 | [15] 1.04 | [16] 1.09 | [17] 0.96 | [18] 0.989 | [19] 0.991 | [20] 1.01

C=C/C=C/CC1=C(C)C(OC(=O)[C@@H]2C(/C=C(\C)C(=O)OC)C2(C)C)CC1=O.C=C/C=C/CC1=C(C)[C@@H](OC(=O)[C@@H]2C(C=C(C)C)C2(C)C)CC1=O (stereo not given in full)
inactive: [1] 0.901 | [2] 0.966 | [3] 0.918 | [4] 1.02 | [5] 0.87 | [6] 0.967 | [7] 0.971 | [8] 0.698 | [9] 1.01 | [10] 0.949 | [11] 0.953 | [12] 1.01 | [13] 0.966 | [14] 0.858 | [15] 1.04 | [16] 1.02 | [17] 0.864 | [18] 0.985 | [19] 0.954 | [20] 0.932

COc1cc(OC)nc(Sc2cccc(Cl)c2C(=O)O)n1
inactive: [1] 1.28 | [2] 1.01 | [3] 0.98 | [4] 0.959 | [5] 0.977 | [6] 1.02 | [7] 0.986 | [8] 1 | [9] 1.01 | [10] 0.964 | [11] 1.02 | [12] 0.981 | [13] 0.977 | [14] 1.04 | [15] 0.941 | [16] 0.897 | [17] 0.971 | [18] 0.985 | [19] 0.906 | [20] 0.975
